This passage reports growth inhibition results from PubChem BioAssay (NCI).

About 79,000 compounds went through this panel and 15% of them were active in at least one assay; those are over-represented in the sample as a whole. A number with no mark means an inactive call. Calls of active or inactive are those of the source. No stated cut-off is given here; in the data, active means growth inhibition above about 70%; inactive means the rest.

Assay [1] can be described thus: NCI Yeast Anticancer Drug Screen. Data for the rad50 strain (AID 155).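 Further: 0% = growth of vehicle-only cultures of the same strain.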 The note with it: S. cerevisiae rad50 strain growth inhibition; at 50.0 µM; stronger effect = higher value. The method, boiled down: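 Inhibition values express reduced yeast growth in compound-treated cultures relative to vehicle-treated controls.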
The nature of assay [2]: NCI Yeast Anticancer Drug Screen. Data for the mec2-1 strain (AID 157). The note with it: S. cerevisiae mec2-1 strain, at 50.0 µM, stronger effect = higher value. The gist of the method:
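Growth inhibition is read against vehicle-treated controls after compound exposure of the mec2-1 yeast strain, which is defective in DNA damage repair or cell cycle control.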

Assay [3] can be described thus: NCI Yeast Anticancer Drug Screen. Data for the sgs1 mgt1 strain (AID 161).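 Further: 0% = growth of cultures given vehicle only.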 The note with it: S. cerevisiae sgs1 mgt1 strain, at 50.0 µM, stronger effect = higher value. The method, boiled down: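 Yeast cells carrying a defined DNA-repair defect were exposed to test compounds. Growth inhibition was measured relative to vehicle-treated controls.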
Assay [4] is described as follows: NCI Yeast Anticancer Drug Screen. Data for the cln2 rad14 strain (AID 165).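 Further: 0% = growth equal to vehicle treated cultures.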 The note with it: S. cerevisiae cln2 rad14 strain, at 50.0 µM, stronger effect = higher value. The method, boiled down: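 Growth inhibition, relative to vehicle-treated controls, is the read-out. The test organism is a yeast strain with defined genetic alterations, cln2 rad14.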
The nature of assay [5]: NCI Yeast Anticancer Drug Screen. Data for the bub3 strain (AID 167). The note with it: S. cerevisiae bub3 mutant strain, at 50.0 µM, stronger effect = higher value. The method, boiled down:
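Steps: expose the mutant yeast strain to compound; grow alongside vehicle-treated cultures; measure growth; express inhibition against the vehicle cultures.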

Assay [6] is described as follows: NCI Yeast Anticancer Drug Screen. Data for the mlh1 rad18 strain (AID 175). Conditions: S. cerevisiae mlh1 rad18 strain growth inhibition; at 50.0 µM; stronger effect = higher value. The gist of the method:
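Cells of a genetically altered yeast strain, deficient in DNA damage repair, were treated with compound. Their growth was then compared with that of vehicle-treated cultures to give inhibition.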

With `CCN(CC)C(=O)Nc1cccc(O)c1`, the growth inhibition was -6.55% in assay [1]; 6.65% in assay [2]; -2.6% in assay [3]; -28.7% in assay [4]; -0.25% in assay [5]; 5.65% in assay [6].
Regarding `O=C(Nc1cccc2ccccc12)OCC1CC1`, the growth inhibition in assay [1] is -4%; in assay [2], 22.8%; in assay [3] it was -4.55%; in assay [4], -6.2%; in assay [5], -34.9%; in assay [6], -4.4%.
Consider `Nc1nc(N)c(-c2ccc(Cl)c(Cl)c2)c(COc2cccc3ccccc23)n1`, for which the growth inhibition was 98.7% (active) in assay [1]; 99% (active) in assay [2]; 99.2% (active) in assay [3]; 96.5% (active) in assay [4]; 98.1% (active) in assay [5]; 98.7% (active) in assay [6].
With `CC(C)CC(=O)OC1=C(O)C(=O)C(OC(=O)CC(C)C)=C(O)C1=O`, the growth inhibition was -5.45% in assay [1]; -13.7% in assay [2]; 2.1% in assay [3]; -62.4% in assay [4]; 0.1% in assay [5]; 5.65% in assay [6].
Regarding `COc1ccc2[nH]c(-c3cccc(N(C)C)c3)cc(=O)c2c1`, the growth inhibition was -26.1% in assay [1]; -8.1% in assay [2]; -12.5% in assay [3]; -3.95% in assay [4]; -26% in assay [5]; -70.6% in assay [6].
As for `CCCCC/C(=N\NC(N)=O)C1=CCCCC1`, the growth inhibition was 13.1% in assay [1]; 7.6% in assay [2]; -9.6% in assay [3]; -19.9% in assay [4]; -25.4% in assay [5]; 18.4% in assay [6].
With `Brc1cccc2ccc3ccccc3c12`, the growth inhibition was 23.2% in assay [1]; 19% in assay [2]; 29.1% in assay [3]; 8.25% in assay [4]; 32% in assay [5]; 75.7% (active) in assay [6].
For the compound `Cc1noc(C)c1N=Nc1ccc2nonc2c1N`, the growth inhibition in assay [1] was -15.5%; in assay [2], 7.6%; in assay [3], -14.1%; in assay [4] it was 16.5%; in assay [5], 9.35%; in assay [6] it was 3.05%.
`Cc1ccc(SCC(=O)O)c(C)c1`: the growth inhibition in assay [1] was 27.1%; in assay [2], 17.9%; in assay [3], 18.1%; in assay [4], 14%; in assay [5], 7.65%; in assay [6] it was -13.5%.
In the case of `O=S(=O)(O/C(=C(\OS(=O)(=O)C(F)(F)C(F)(F)C(F)(F)C(F)(F)F)c1ccccc1)c1ccccc1)C(F)(F)C(F)(F)C(F)(F)C(F)(F)F`, the growth inhibition in assay [1] is -6%; in assay [2], -14.1%; in assay [3], -23.4%; in assay [4], -18.1%; in assay [5], 7.9%; in assay [6] it was -5.85%.
With `O=C(O)Cc1nc(Cl)ccc1Cl`, the growth inhibition was 16.1% in assay [1]; -7.2% in assay [2]; -0.3% in assay [3]; -15.2% in assay [4]; -1.25% in assay [5]; -1.1% in assay [6].
`C/C=C/c1cc(C=O)cc(OC)c1O`: the growth inhibition in assay [1] is 0.15%; in assay [2], -8.1%; in assay [3], -5.4%; in assay [4] it was -10.6%; in assay [5] it was -4.4%; in assay [6], 5.75%.
Turning to `CC1(C)OC(=O)N=C1c1ccc(Cl)cc1`, the growth inhibition in assay [1] is -20.2%; in assay [2] it was -10%; in assay [3], -19.8%; in assay [4], 12.5%; in assay [5], -20%; in assay [6] it was -12.2%.
Consider `CC1CN=C(N(C(=O)Nc2ccc(F)c(Cl)c2)c2ccccc2)S1` (stereo not given), for which the growth inhibition in assay [1] is -1.55%; in assay [2] it was 14.3%; in assay [3], -12.3%; in assay [4] it was 25.4%; in assay [5], 41.3%; in assay [6], -29.9%.
As for `CCNC(=O)Nc1nc2ccccc2s1`, the growth inhibition was -27.8% in assay [1]; -13% in assay [2]; 1.75% in assay [3]; -90.7% in assay [4]; -23.8% in assay [5]; -21.4% in assay [6].
On to `O=C(CN1CCCc2ccccc21)c1ccc(Cl)cc1`, for which the growth inhibition was -13.2% in assay [1]; -2.05% in assay [2]; 2.55% in assay [3]; 9.2% in assay [4]; 14.1% in assay [5]; 4.35% in assay [6].
In the case of `O=C(/C=C(\C(=O)c1ccccc1)c1ccccc1)c1ccc(Cl)cc1`, the growth inhibition in assay [1] was -12%; in assay [2], 8.5%; in assay [3], -4.45%; in assay [4] it was 1.05%; in assay [5], -13.1%; in assay [6], -24.6%.
For `C/C=C/C(C/C=C(\C)CO[Si](C)(C)C(C)(C)C)O[Si](C)(C)C(C)(C)C` (stereo not given), the growth inhibition is 1.1% in assay [1]; -14.5% in assay [2]; -6.45% in assay [3]; -8.45% in assay [4]; 4.9% in assay [5]; 2.95% in assay [6].
As to `COC(=O)C(C(=O)C(=O)Nc1ccc([N+](=O)[O-])cc1)c1nc2ccc([N+](=O)[O-])cc2[nH]c1=O` (stereo not given), the growth inhibition was 8.95% in assay [1]; -3.1% in assay [2]; -32.5% in assay [3]; -41.2% in assay [4]; -0.85% in assay [5]; 8.75% in assay [6].
On to `CCC[N+](C)(C)C`, for which the growth inhibition was 5.65% in assay [1]; -28.2% in assay [2]; -1.15% in assay [3]; 6.4% in assay [4]; 1.6% in assay [5]; -5.45% in assay [6].
